Shown is part of a subset that was picked to be rich in hits.
ST2 inh – inhibitors of human ST2 (IL1RL1) binding to IL-33. inhibition, % for hits at 17 µM. AlphaLISA ST2-Fc/biotin-IL-33 interaction, 1 h. Q01638. 2.3% of 78,000 active; in the data active = inhibition above about 30%
Target sequence (Q01638 whole entry, looked up): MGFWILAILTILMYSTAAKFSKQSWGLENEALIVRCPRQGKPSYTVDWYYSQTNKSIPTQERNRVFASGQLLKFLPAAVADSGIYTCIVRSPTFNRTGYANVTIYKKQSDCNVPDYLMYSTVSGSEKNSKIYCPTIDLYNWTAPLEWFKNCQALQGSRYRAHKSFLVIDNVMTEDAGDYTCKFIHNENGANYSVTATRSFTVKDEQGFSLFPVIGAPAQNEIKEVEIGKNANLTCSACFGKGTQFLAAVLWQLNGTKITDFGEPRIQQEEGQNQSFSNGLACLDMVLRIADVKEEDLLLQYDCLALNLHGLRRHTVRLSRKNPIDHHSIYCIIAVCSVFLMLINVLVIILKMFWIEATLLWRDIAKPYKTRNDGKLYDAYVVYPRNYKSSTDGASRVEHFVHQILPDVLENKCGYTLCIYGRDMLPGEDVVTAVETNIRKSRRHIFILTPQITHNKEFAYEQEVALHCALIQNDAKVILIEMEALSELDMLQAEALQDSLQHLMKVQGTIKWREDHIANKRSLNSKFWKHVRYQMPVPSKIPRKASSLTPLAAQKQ
Starred values were filed as active, the others as inactive; i = inactive.

SMILES	ST2 inh
CCCS(=O)(=O)NC[C@H]1C[C@@H]2CCN1C[C@@H]2c1cc(-c2ccccc2)nn1C	i
CC(=O)N1C[C@@H]2C[C@H](C1)c1ccc(NS(=O)(=O)c3ccccc3)c(=O)n1C2	i
COc1ccc(/C=C/c2nc3ccccc3c(=O)n2-c2ccccc2[N+](=O)[O-])cc1	44%*
O=[N+]([O-])c1ccc(C(Cl)Cl)o1	64%*
CCN1CCN(Cc2ccc(N(C)C)cc2)CC1	32%*
COc1ccc(-c2ccc3n(c2=O)C[C@H]2C[C@@H]3CN(C(=O)c3ccc(C#N)cc3)C2)cc1	i
COc1ccc(Cl)cc1/C=C/[N+](=O)[O-]	97%*
Cc1cc(NCCNc2ccc([N+](=O)[O-])cc2)n2c(nc3ccccc32)c1C#N	i
C[N+](C)(C)CC(=O)O	i
O=C(NC[C@H]1C[C@@H]2CCN1C[C@@H]2CN1CCC(Cc2ccccc2)CC1)c1ccccc1	i
Cn1nc(-c2ccc(F)cc2)cc1[C@H]1CN2CC[C@H]1C[C@@H]2CNC(=O)NCc1ccccc1	i
COc1ccc2c(CCN)c[nH]c2c1	i
COc1ccc2c(c1)c(CCN)c(C)n2Cc1ccccc1	38%*
COCCNC(=S)NC[C@H]1C[C@@H]2CCN1C[C@@H]2CN1CCN(c2ccccc2OC)CC1	i
CC(C)(C)N1C(=O)NC(=O)/C(=C\c2c(Cl)cccc2Cl)C1=O	i
COc1cc2c(cc1OC)C13CCN4C(=O)C(=O)C(CC41)C1C(OCC(=O)O)CC(=O)N2C13 (stereo not given)	i
Cc1ccc2c(=O)n(-c3ccc(Cl)c(Cl)c3)c(=O)[nH]c2c1	i
Fc1ccc(N2CCN(C[C@H]3CN4CC[C@H]3C[C@@H]4CNC(=S)Nc3ccc(-n4cccn4)cc3)CC2)cc1	i
Cc1ccccc1-c1ccc2n(c1=O)C[C@H]1C[C@@H]2CN(S(=O)(=O)c2ccccc2C#N)C1	i
O=c1c(-c2cccnc2)ccc2n1C[C@H]1C[C@@H]2CN(Cc2ccc(CO)o2)C1	i
Cc1cccc(N2CCN(Cc3ccc([N+](=O)[O-])cc3)CC2)c1C	47%*
Cc1c(CCN)c2ccccc2n1-c1ccccc1	37%*
CCOc1ccc(Br)cc1C1C(C#N)=C(N)Oc2c1c(=O)oc1ccccc21 (stereo not given)	i
O=c1oc(-c2ccc(F)cc2)nc2ccccc12	i
COCCC(=O)N1C[C@@H]2C[C@H](C1)c1ccc(NC(=O)c3ccc(C#N)cc3)c(=O)n1C2	35%*
SMILES	ST2 inh
COc1ccc(OC)c(CN2CCN(C)CC2)c1	i
Fc1ccc(N2CCN(Cc3cccc(Br)c3)CC2)cc1	i
Cc1nc(-c2ccc(F)cc2)cc([C@H]2CN3CC[C@H]2C[C@@H]3CN)n1	i
COCCC(=O)N1C[C@@H]2C[C@H](C1)c1ccc(-c3cccc(C(F)(F)F)c3)c(=O)n1C2	i
O=C(c1ccc(N2N=N2)cc1)c1ccc(N2N=N2)cc1	i
COc1cc(OC)c(CN2CCN(c3ccccc3)CC2)cc1Br	36%*
CSc1ccc(-c2ccc3n(c2=O)C[C@H]2C[C@@H]3CN(C(=O)Nc3cccc(F)c3)C2)cc1	i
CN1CCN(Cc2cccc(Br)c2)CC1	i
C=C[C@H]1CN2CC[C@H]1C[C@@H]2CNC(=O)c1ccccc1C(=O)O	i
CC(C)c1ccc(CN2CCN(c3ccccc3)CC2)cc1	i
Cc1cccc(NC(c2ccc(N(C)C)cc2)c2ccc3ccc(C)nc3c2O)n1 (stereo not given)	44%*
Cc1cccc(CN2CCN(c3ccc([N+](=O)[O-])cc3)CC2)c1	42%*
COc1ccc(CN2CCN(Cc3ccccc3Cl)CC2)cc1Br	i
COc1cc(CN2CCN(c3ccc(F)cc3)CC2)ccc1O	i
COc1ccccc1-c1cc([C@H]2CN3CC[C@H]2C[C@@H]3CN)n(C)n1	i
CSCC(=O)Nc1ccc(=O)n2c1[C@@H]1C[C@@H](CN(C(=O)COc3ccccc3)C1)C2	i
COc1cc(C)c(CN2CCN(c3ccccc3)CC2)cc1C	31%*
CCN1CCN(Cc2cc(Br)ccc2OC)CC1	i
COc1ccc(CCNC2CCC(C)C2)cc1 (stereo not given)	50%*
O=C(c1cccs1)N1C[C@@H]2C[C@H](C1)c1c(-c3cncnc3)ccc(=O)n1C2	i
O=C(c1cccs1)C1CCCN(Cc2nc(-c3cnccn3)no2)C1 (stereo not given)	i
CCN(CC)C(=O)c1ccc2c(c1)C1C=CCC1C(C(=O)O)N2 (stereo not given)	60%*
C#CC1(C)CCC2C(O1)c1ccccc1OC2(C)C (stereo not given)	i
CC1CN(c2ccccc2[N+](=O)[O-])CC(C)N1 (stereo not given)	i
COc1ccc(CN2CCN(c3cccc(C)c3C)CC2)cc1	i
SMILES	ST2 inh
O=C(O)CCC(=O)N1C[C@@H]2C[C@H](C1)c1ccc(-c3ccc(Cl)cc3)c(=O)n1C2	i
O=[N+]([O-])c1ccc(N2CCN(Cc3cccc(Br)c3)CC2)cc1	32%*
COc1cccc(CN2CCN(c3ccc(F)cc3)CC2)c1	i
N#Cc1cccc(-c2ccc3n(c2=O)C[C@H]2C[C@@H]3CN(C(=O)Nc3ccccc3)C2)c1	i
COc1ccc(CN2CCN(C)CC2)c(OC)c1C	i
C#C[C@H]1CN2CC[C@H]1C[C@@H]2CNS(=O)(=O)c1ccc(OC)cc1	i
CCN(CCCl)Cc1ccccc1Br	i
COc1ccc2[nH]cc(CCNCCSS(=O)(=O)O)c2c1	i
COc1ccccc1CN1CCN(c2ccccc2)CC1	i
C=C[C@H]1CN2CC[C@H]1C[C@@H]2CNC(=O)Nc1ccc(Oc2ccccc2)cc1	i
O=C(Nc1ccccc1)[C@H]1CN2CC[C@H]1C[C@@H]2Cn1cc(CC2CCCCC2)nn1	i
CCN1CCN(Cc2cccc(Br)c2)CC1	i
O=C(c1ccc(F)cc1)N1C[C@@H]2C[C@H](C1)c1c(-c3cncnc3)ccc(=O)n1C2	i
CC(C)c1nnc(CN2C[C@H]3CC=CC[C@H]3C2)o1	i
COc1ccc(N2CCN(Cc3cc(Br)ccc3OC)CC2)cc1	41%*
Cc1cccc(N2CCN(Cc3ccc(N(C)C)cc3)CC2)c1C	54%*
Oc1ccc2c3c1O[C@H]1c4[nH]c5ccccc5c4C[C@@]4(O)C(C2)N(CC2CC2)CCC314 (stereo not given in full)	i
CSc1ccc(C(=O)C(C)(C)N2CCOCC2)cc1	i
COc1ccc(CN2CCN(c3ccccc3)CC2)cc1O	i
COc1ccccc1CNC(=O)[C@H]1CN2CC[C@H]1C[C@@H]2Cn1cc(CCO)nn1	i
CCN1CCN(Cc2cccc(C)c2)CC1	i
CCN(CC)C(=O)c1ccc(N2C(=O)C3CC=C(Cl)CC3C2=O)cc1 (stereo not given)	i
O=c1c2ccccc2nc(/C=C/c2ccc(O)cc2)n1-c1cccc([N+](=O)[O-])c1	34%*
Clc1ccccc1CN1CCN(Cc2ccccc2)CC1	i
CCN1CCN(Cc2ccc(Cl)cc2)CC1	i
SMILES	ST2 inh
Cc1cccc(N2CCN(Cc3ccccc3)CC2)c1C	i
COc1ccc(CN2CCN(c3ccccc3Cl)CC2)c(OC)c1	i
O=C(NC1CC1)[C@H]1CN2CC[C@H]1C[C@@H]2Cn1cc(COc2ccccc2)nn1	i
Cc1ccnc(CC(C)N(C)CCCn2nc(C)cc2C)c1 (stereo not given)	i
CCC(=O)Nc1ccc(OCC(=O)N2CCCN(C)CC2)cc1	i
COc1ccc(OC)c(CNC(=O)c2cn(CC3CCCO3)nn2)c1 (stereo not given)	i

High-throughput results: PubChem BioAssay, Paczesny and Yang Labs, IUPUI and University of Michigan
